# From PubChem
# HT1080 IDH1KD tx – qHTS for induction of synthetic lethality in tumor cells producing 2HG: qHTS for the HT-1080-IDH1KD cell line; HT-1080 IDH1 knockdown viability, ATP luminescence, 48 h; Potency, µM (titrated, usually from 46.1 µM), for inactives: at the top dose activity, negative = toxicity, most hits filed as cytotoxic; hit rate 2% among 360,000; AID 686971, 2013;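 note: 0% = DMSO wells and -100% = cell-free medium wells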
#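 Knockdown cells (IDH1KD HT-1080) received compounds 2 h after plating at 750 cells/well and were kept 48 h at 37 °C in 5% FBS RPMI. A CellTiter-Glo luminescence read gave % activity for curve fitting.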
# KB-3-1 tox – qHTS assay for MDR1-selective chemotherapeutics: Primary screen using the parental adenocarcinoma cell KB-3-1 | hit rate 1.4% among 400,000 | Potency, µM (highest dose often 46.1 µM), most hits filed as cytotoxic | KB-3-1 viability, CellTiter-Glo ATP luminescence, 72 h; note: % is set by controls: 0 for no effect and ±100 for the full control effect; nearly all actives have a fitted effect of over 60% in size
#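 Multi-concentration cytotoxicity screen in KB-3-1 cells grown in DMEM lacking phenol red with 10% FBS. After 72 h at 37 °C with compound, ATP-dependent luminescence was recorded.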
# KB-V1 cytotox – qHTS assay for MDR1-selective chemotherapeutics: Primary screen using the drug-selected MDR subline cells KB-V1; hit rate 3.4% among 400,000; KB-V1 MDR cells viability, CellTiter-Glo, 72 h; Potency, µM (doses to about 46.1 µM), most hits filed as cytotoxic; AID 1347076, 2019; note: % is set by controls: 0 for no effect and ±100 for the full control effect; nearly all actives have a fitted effect of over 60% in size
#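 Readout: CellTiter-Glo luminescence, 10 min after addition. Cells: KB-V1 MDR subline, 72 h at 37 degrees C with compound. Analysis: corrected, normalized data fitted to concentration-effect curves.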
# ATXN viability – Viability Counterscreen for Primary qHTS for Inhibitors of ATXN expression; S2 cells (HEK-293 line with an ATXN2-luciferase reporter) viability, CellTiter-Fluor protease fluorescence, 24 h; Potency, µM (highest dose often 56.7 µM), actives largely listed as cytotoxic; hit rate 0.49% among 400,000; AID 651635, 2014; note: nearly all actives have a fitted effect of over 40% in size
# HT1080NT lethal – qHTS for induction of synthetic lethality in tumor cells producing 2HG: qHTS for the HT-1080-NT fibrosarcoma cell line | HT-1080-NT fibrosarcoma viability, CellTiter-Glo ATP luminescence, 48 h | Potency, µM (highest dose often 46.1 µM), without a hit: at the top dose activity, negative = less viability, hits mostly cytotoxic | hit rate 1.6% among 360,000 | AID 686970, 2013;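 note: NT is the 2HG producing partner of a matched IDH1 knockdown line; 0% = DMSO-treated cells and -100% = media-only wells without cells; nearly all actives have a fitted effect of over 55% in size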
#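 Fibrosarcoma NT cells, 750 per well in 5% FBS RPMI, were exposed to compound for 48 hours. Viability: CellTiter-Glo luminescence.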
# ATXN2 expr inh – Primary qHTS for Inhibitors of ATXN expression; AID 1745845, 2022; hit rate 0.72% among 360,000; Potency, µM (doses to about 57 µM), without a hit: at the highest dose activity change, negative = inhibition, actives largely listed as inhibitors; HEK-293 ATXN2-luciferase reporter, luminescence, 24 h; note: % is set by controls: 0 for no effect and ±100 for the full control effect; nearly all actives have a fitted effect of over 55% in size
#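 ATXN2-luciferase reporter cells (luciferase flanked by upstream and downstream ATXN2 gene portions) were treated 24 h at 37 °C with compounds at up to 57 uM. SteadyGlo luminescence gave expression; GF-AFC fluorescence gave viability.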
# * marks the source's active call; other numbers are inactive results; i = inactive; u = inconclusive; x = no result given; [ ] = remark or other dose. The list is not random: actives were taken first. Their share in the collection is about 6.2%. Calls come from the whole dose curve; as a rule, active = well fitted curve in the direction sought with a large enough effect; inconclusive = small, poorly fitted or top-dose-only effect, or another doubt; inactive = no such curve, though single readings can be large; an effect the other way counts as inactive or inconclusive. Potency is the fitted concentration of half-maximal effect.
SMILES,HT1080 IDH1KD tx,KB-3-1 tox,KB-V1 cytotox,ATXN viability,HT1080NT lethal,ATXN2 expr inh
CC1CCN(S(=O)(=O)c2ccc3c(c2)N(CC(=O)NC(C)c2ccccc2)C(=O)CS3)CC1 (centres undefined),x,i,i,i,x,12%
CCCc1nc(NCc2ccncc2)c2nnn(Cc3ccccc3F)c2n1,18µM*,i,u,i,u,-11%
Cc1ccc(-n2nnnc2SCc2nc3sc(C)c(C)c3c(=O)[nH]2)cc1,0%,i,18µM*,i,10%,-7%
CCOC(=O)c1c(C)[nH]c(C(=O)COC(=O)CNC(=O)c2ccc(Cl)cc2)c1C,3%,i,4.1µM*,i,1%,-10%
Cc1ccc(S(=O)(=O)Nc2c(C)nn(C)c2C)cc1,-5%,i,i,i,7%,1%
CN1/C(=C/c2cc[n+](C)c3ccccc23)C=Cc2ccccc21,5.8µM*,6.5µM*,i,u,7.3µM*,3.8µM*
CCOc1ccccc1NC(=O)C1CCCCN1S(=O)(=O)c1ccccc1 (centres undefined),-2%,u,8.2µM*,u,-1%,-11%
O=C(Cc1ccccc1[N+](=O)[O-])NCC1(c2cccc3c2OCO3)OCCO1,10%,i,18µM*,i,15%,-3%
CN(c1ccccc1C(=O)O)S(C)(=O)=O,16%,i,i,i,2%,-4%
COc1ccccc1N1CCN(c2ncnc3onc(C)c23)CC1,x,i,u,i,x,-9%
Cc1ccc(Cl)cc1N1CCN(C(=O)CN2C(=O)COc3ccc(S(=O)(=O)N4CCCCCC4)cc32)CC1,x,u,26µM*,i,x,-7%
Cc1nn(-c2ccccn2)c2c1-c1nc(N)ncc1CC2,-2%,i,i,i,-14%,21%
O=c1c2cnn(-c3ccccc3)c2nc(-c2cccs2)n1-c1ccc(Cl)cc1,4%,i,i,i,2%,5%
OCC[n+]1ccc(/C=C/c2c[nH]c3ccccc23)cc1,-9%,u,i,i,-2%,-6%
CCN(CC)CCn1c(NCc2ccccn2)nc2ccccc21,4%,i,i,i,9%,1%
CCc1c(-c2cccc(Cl)c2)ncn1Cc1cccc(-c2ccccc2)c1,u,u,16µM*,x,u,x
COc1cc2c(cc1OC)C(=O)N1[C@H]3c4cc(C)ccc4OC[C@@H]3[C@H](c3ccccc3)[C@]1(C)C(=O)N2,16µM*,u,u,i,u,-12%
O=C(NCC1(N2CCOCC2)CCCCCC1)c1cnn(-c2nccc(-c3ccco3)n2)c1C1CC1,x,x,x,i,x,x
Cc1ccc(S(=O)(=O)NCCC(c2ccc(F)cc2)c2ccco2)cc1 (centres undefined),-23%,u,21µM*,i,-8%,3%
COc1ccc(CCN2C(=O)c3[nH]nc(-c4ccccc4O)c3C2c2ccccc2)cc1OC (centres undefined),33µM*,16µM*,23µM*,i,u,-25%
CCC1CN(CC(=O)NC(c2ccccn2)C(F)(F)F)Cc2cc(OC)ccc2O1 (centres undefined),x,x,x,i,x,x
CCC1(C)NC(c2ccc3c(c2)OCO3)=CC(c2ccccc2O)N1 (centres undefined),x,u,i,x,x,x
CCc1ccc(S(=O)(=O)Nc2cc3c(cc2C)n(C)c(=O)n3C)cc1,15µM*,5.2µM*,i,i,16µM*,x
Cc1cccc(-n2ncc(C(=O)N3CCN(Cc4ccccc4)CC3)c2C2CCN(C(=O)OC(C)(C)C)CC2)c1,x,i,i,x,x,x
CCCCOc1ccc(CNC(=S)N/N=C/c2ccc(OC)c(OC)c2)cc1,0%,u,18µM*,i,0%,1%
SMILES,HT1080 IDH1KD tx,KB-3-1 tox,KB-V1 cytotox,ATXN viability,HT1080NT lethal,ATXN2 expr inh
CCc1cccc(NC(=O)C2CCC(CNS(=O)(=O)c3ccc4c(c3)CCCC(=O)N4)CC2)c1 (centres undefined),x,i,u,u,x,-30%
C=CCNC(=O)C(=O)NCCOc1ccccc1Cl,u,7.3µM*,i,i,u,5%
O=C(Nc1nc(-c2cccs2)cs1)c1ccc(S(=O)(=O)N2CCCC2)cc1,u,16µM*,u,u,u,u
O=C(N/N=C/c1ccccc1)c1ccco1,-12%,i,u,i,-6%,57%
Cc1nn2c(-c3ccccc3)ccnc2c1-c1ccccc1,4%,i,15µM*,u,9%,0%
C(=C\c1c[nH]c2ccccc12)/c1cc[n+](C2CCCCC2)cc1,x,i,i,x,x,x
C#C[C@]1(OC(C)=O)CC[C@H]2[C@@H]3CCC4=CC(=O)CC[C@@H]4[C@H]3CC[C@@]21C,x,x,x,i,x,x
Cc1ccc(NC(=O)CSc2nc3c(c(=O)[nH]2)CCC3)cc1Cl,x,i,i,i,x,-8%
C=C1CCC[C@]2(C)C[C@H]3OC(=O)C(CN(Cc4ccc(OC)c(OC)c4)CC(C)O)[C@H]3CC12 (some centres undefined),u,i,i,u,u,x
S=c1[nH]nc(Cc2ccccc2)n1Cc1ccco1,u,i,u,i,35µM*,-7%
CC1(C(=O)Nc2ccc3c(c2)OCCO3)CSCC(=O)N1CCCn1ccnc1 (centres undefined),17%,i,i,x,18%,x
COC(=O)c1ccccc1NC(=O)c1cc(CN2CCOCC2)on1,x,i,i,i,x,-7%
C=CCN1C(=O)/C(=C/c2ccc(O)c(OC)c2)S/C1=N/c1nccs1,u,i,15µM*,i,-2%,-6%
COc1cccc2c(=O)c(SC(F)(F)C(F)C(F)(F)F)c(C)[nH]c12 (centres undefined),21µM*,u,i,u,u,15%
CCCCn1c2ccc(C)cc2c2nnc(SCCN3CCCCC3)nc21,-13%,18µM*,i,u,-11%,-20%
Cc1cccc(/C=N/NC(=O)c2cc(Br)ccc2OCc2ccccc2)n1,18µM*,i,i,i,u,-27%
COc1ccccc1-c1noc(CCC(=O)Nc2cccc(C(F)(F)F)c2)n1,-19%,u,21µM*,u,0%,-26%
CC1CCN(S(=O)(=O)c2ccc3c(c2)N(CC(=O)NC(C)c2ccccc2)C(=O)CO3)CC1 (centres undefined),x,i,i,i,x,20%
COc1ccc(CCN(C(=S)Nc2ccccc2)C2CC(=O)N(c3ccccc3)C2=O)cc1 (centres undefined),-5%,i,i,i,-3%,-9%
